According to PubChem BioAssay (EPA / NIEHS):
Values joined by “and” are separate entries in the source; they are usually repeats but may differ in a detail not shown here. Identical values can stand only once. Inconclusive results are not listed. Active and inactive are the calls of the source. Rule for the calls, unless noted: active = hit-call score of the fitted dose curve at least 0.9, where 1 is the maximum; inconclusive = response in the unintended direction; inactive = score below 0.9.

Assays:
[1] = target: rat Opioid Receptor, Non-selective Binding, Oprm1 (gene 25601) (UniProt P33535); test: NVS_GPCR_rOpiate_NonSelective: NovaScreen (NVS) G Protein-Coupled Receptor Assay for rat Opioid Receptor, Non-selective Binding (AID 2283318)
rat Opioid Receptor, Non-selective Binding, Oprm1 (gene 25601), sequence (P33535 whole entry, looked up): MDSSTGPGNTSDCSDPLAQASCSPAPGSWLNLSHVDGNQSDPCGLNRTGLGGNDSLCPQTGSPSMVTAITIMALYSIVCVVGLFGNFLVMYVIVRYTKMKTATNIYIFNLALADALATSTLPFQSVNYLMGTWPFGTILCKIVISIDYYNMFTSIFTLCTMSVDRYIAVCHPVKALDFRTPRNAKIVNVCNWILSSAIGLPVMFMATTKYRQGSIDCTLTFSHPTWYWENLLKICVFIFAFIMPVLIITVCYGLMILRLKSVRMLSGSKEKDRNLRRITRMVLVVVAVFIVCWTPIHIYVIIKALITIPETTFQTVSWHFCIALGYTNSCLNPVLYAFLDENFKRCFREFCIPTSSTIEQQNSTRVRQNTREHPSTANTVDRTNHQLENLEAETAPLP
Outline: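 Filter-based radioligand displacement using rat forebrain membrane preparations, measured 1.5 h post-dosing. Single-concentration duplicate screen at 25 uM, follow-up in concentration series; activity taken as signal loss relative to DMSO.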

[2] = NVS_IC_rCaDHPRCh_L: NovaScreen (NVS) Ion Channel Assay for rat Calcium Channel, Type L, Dihydropyridine Site (CaDHPRCh_L) (AID 2283320)
Outline: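 Rat cortex membrane preparation; dihydropyridine-site radioligand displacement read 1 h post-dose by filtration and scintillation. Primary single-point screen 25 uM in duplicate, then concentration series to 50 uM maximum; DMSO as negative control.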

[3] = target: Sodium channel protein type 1 subunit alpha (Rattus norvegicus) (UniProt P04774); test: NVS_IC_rNaCh_site2: NovaScreen (NVS) Ion Channel Assay for rat Sodium Channel, Site 2 (NaCh) (AID 2283322);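 note: hit means loss of radioligand binding signal relative to DMSO so AC50 marks displacement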
Outline: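 Initial duplicate single-point testing at 25 uM, followed by concentration-response runs for actives. Binding of radioligand to rat forebrain membranes quantified after 1 h via filter-based radiodetection.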

[4] = target: human Serotonin, 5-Hydroxytryptamine Receptor 3 (5HT3), HTR3A (gene 3359) (UniProt P46098); test: NVS_LGIC_h5HT3: NovaScreen (NVS) Ligand-Gated Ion Channel Assay for human Serotonin, 5-Hydroxytryptamine Receptor 3 (5HT3) (AID 2283325)
human Serotonin, 5-Hydroxytryptamine Receptor 3 (5HT3), HTR3A (gene 3359), sequence (P46098 whole entry, looked up): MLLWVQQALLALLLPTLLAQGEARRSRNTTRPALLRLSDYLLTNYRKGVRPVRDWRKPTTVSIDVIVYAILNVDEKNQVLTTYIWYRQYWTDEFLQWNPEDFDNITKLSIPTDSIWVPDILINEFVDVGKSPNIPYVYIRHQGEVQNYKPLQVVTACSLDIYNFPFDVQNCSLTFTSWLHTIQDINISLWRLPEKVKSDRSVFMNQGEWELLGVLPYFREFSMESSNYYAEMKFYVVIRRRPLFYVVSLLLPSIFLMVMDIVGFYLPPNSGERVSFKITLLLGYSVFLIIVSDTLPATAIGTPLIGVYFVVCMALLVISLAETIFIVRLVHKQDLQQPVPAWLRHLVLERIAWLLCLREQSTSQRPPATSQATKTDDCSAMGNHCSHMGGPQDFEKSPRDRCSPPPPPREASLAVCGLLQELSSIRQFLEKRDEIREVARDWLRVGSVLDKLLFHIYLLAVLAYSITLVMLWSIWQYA
Outline: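 Initially tested at 25 uM in duplicate, then up to 50 uM in concentration-response for actives, compounds competed with a radioligand for HEK293-derived human 5-HT3 receptor. Bound counts were measured by filtration and scintillation at 1 h; loss of signal versus DMSO.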

[5] = NVS_IC_rCaBTZCHL: NovaScreen (NVS) Ion Channel Assay for Calcium Channel, Type L, Benzothiazepine Site (CaBTZCHL) (AID 2283337)
Outline: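 Test chemicals were added to rat cortical membranes and incubated 1.5 h with a tritiated or iodinated radioligand for the benzothiazepine site. Bound ligand was separated by filtration and counted. Actives from the 25 uM duplicate screen were retested in concentration series.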

[6] = target: rat Thyrotropin Releasing Hormone Receptor (TRH), Trhr (gene 25570) (UniProt Q01717); test: NVS_GPCR_rTRH: NovaScreen (NVS) G Protein-Coupled Receptor Assay for rat Thyrotropin Releasing Hormone Receptor (TRH) (AID 2283329);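 note: hit means lower bound tracer signal versus DMSO baseline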
rat Thyrotropin Releasing Hormone Receptor (TRH), Trhr (gene 25570), sequence (Q01717 whole entry, looked up): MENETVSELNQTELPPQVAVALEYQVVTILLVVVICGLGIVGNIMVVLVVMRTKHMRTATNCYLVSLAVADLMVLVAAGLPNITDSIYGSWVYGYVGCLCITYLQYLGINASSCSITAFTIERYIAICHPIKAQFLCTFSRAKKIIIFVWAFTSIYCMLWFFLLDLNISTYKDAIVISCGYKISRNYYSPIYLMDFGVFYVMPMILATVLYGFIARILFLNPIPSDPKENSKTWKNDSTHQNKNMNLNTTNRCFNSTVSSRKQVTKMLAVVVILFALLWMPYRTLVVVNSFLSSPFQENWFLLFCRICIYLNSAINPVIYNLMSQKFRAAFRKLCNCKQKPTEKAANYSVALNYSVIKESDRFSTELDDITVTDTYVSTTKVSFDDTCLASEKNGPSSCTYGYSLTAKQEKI
Outline: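 Test compounds are screened at 25 uM in duplicate against radioligand binding in rat forebrain membranes, with active pairs followed up over a concentration range. Detection uses filter-based radiodetection after a 4 h exposure.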

[7] = target: Voltage-gated inwardly rectifying potassium channel KCNH2 (Homo sapiens) (UniProt Q12809); test: NVS_IC_hKhERGCh: NovaScreen (NVS) Ion Channel Assay for human Potassium Channel ERG (KhERGCh) (AID 2283333)
Voltage-gated inwardly rectifying potassium channel KCNH2 (Homo sapiens), sequence (Q12809 whole entry, looked up): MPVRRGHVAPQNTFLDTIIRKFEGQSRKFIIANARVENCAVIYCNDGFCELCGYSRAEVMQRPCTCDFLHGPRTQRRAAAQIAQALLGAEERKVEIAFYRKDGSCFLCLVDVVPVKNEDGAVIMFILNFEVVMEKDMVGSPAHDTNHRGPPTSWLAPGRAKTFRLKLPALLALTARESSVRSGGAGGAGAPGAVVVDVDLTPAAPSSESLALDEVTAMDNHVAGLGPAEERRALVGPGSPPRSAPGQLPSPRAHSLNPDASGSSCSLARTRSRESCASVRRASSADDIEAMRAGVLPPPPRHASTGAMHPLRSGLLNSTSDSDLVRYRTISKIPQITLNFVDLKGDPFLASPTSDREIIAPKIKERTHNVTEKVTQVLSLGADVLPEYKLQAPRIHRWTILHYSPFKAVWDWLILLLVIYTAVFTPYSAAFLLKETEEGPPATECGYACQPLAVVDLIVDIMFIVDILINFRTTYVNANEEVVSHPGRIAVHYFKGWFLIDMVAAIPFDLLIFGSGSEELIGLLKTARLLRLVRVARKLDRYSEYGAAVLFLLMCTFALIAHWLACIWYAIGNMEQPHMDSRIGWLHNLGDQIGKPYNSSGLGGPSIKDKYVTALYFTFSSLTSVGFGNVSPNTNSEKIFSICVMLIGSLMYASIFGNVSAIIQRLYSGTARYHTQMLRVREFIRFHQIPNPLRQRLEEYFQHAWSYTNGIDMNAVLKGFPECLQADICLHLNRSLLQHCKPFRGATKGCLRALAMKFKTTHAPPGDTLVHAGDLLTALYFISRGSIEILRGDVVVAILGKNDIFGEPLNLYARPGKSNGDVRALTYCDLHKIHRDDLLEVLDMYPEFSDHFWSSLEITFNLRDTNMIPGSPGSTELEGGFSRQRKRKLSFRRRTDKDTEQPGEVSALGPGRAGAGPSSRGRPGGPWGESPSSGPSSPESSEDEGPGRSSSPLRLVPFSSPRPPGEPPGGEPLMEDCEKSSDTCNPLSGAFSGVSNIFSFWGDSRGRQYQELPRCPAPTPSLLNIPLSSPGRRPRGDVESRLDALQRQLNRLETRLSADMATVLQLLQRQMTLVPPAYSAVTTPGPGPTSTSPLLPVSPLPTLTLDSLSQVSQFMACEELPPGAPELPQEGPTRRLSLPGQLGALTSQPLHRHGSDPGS
Outline: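 Membranes from CHO cells expressing human ERG; displacement of radioligand measured by filtration and scintillation after 0.75 h. Single-concentration duplicate screen at 25 uM, then concentration-response for actives; DMSO baseline.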

[8] = target: rat Glutamate, AMPA Site (AMPA), Gria1 (gene 50592) (UniProt P19490); test: NVS_LGIC_rAMPA: NovaScreen (NVS) Ligand-Gated Ion Channel Assay for rat Glutamate, AMPA Site (AMPA) (AID 2283324)
rat Glutamate, AMPA Site (AMPA), Gria1 (gene 50592), sequence (P19490 whole entry, looked up): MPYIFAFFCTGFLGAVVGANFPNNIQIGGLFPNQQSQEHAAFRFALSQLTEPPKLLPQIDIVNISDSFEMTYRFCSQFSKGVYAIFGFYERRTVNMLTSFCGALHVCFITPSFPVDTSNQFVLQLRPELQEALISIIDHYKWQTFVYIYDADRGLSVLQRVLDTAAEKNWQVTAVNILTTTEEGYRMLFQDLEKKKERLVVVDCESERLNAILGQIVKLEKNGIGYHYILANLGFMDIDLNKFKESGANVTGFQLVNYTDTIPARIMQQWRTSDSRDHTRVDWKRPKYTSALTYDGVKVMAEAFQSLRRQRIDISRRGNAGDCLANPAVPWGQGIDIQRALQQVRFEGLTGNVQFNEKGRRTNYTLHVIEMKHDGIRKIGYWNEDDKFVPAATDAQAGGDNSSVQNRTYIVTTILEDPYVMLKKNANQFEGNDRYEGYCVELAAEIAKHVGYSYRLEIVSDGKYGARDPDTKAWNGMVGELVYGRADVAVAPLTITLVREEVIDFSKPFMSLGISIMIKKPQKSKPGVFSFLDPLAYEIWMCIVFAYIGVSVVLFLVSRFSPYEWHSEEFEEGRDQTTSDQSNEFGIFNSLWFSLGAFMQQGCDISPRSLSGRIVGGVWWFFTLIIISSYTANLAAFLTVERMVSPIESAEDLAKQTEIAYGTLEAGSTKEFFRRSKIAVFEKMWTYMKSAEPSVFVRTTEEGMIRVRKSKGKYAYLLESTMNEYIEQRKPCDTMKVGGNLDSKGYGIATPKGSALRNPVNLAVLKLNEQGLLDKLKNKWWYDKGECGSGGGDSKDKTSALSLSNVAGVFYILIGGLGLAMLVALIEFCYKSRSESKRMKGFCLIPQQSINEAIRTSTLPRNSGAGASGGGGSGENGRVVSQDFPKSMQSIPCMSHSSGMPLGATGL
Outline: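 Screening at 25 uM in duplicate preceded concentration series reaching 50 uM for qualifying compounds. Radioligand displacement on rat forebrain membranes, 1 h, filter-based scintillation readout; reduced binding relative to DMSO.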

[9] = target: rat Peripheral-type Benzodiazepine Receptor (PBR), Tspo (gene 24230) (UniProt P16257); test: NVS_MP_rPBR: NovaScreen (NVS) Membrane Protein Assay for rat Peripheral-type Benzodiazepine Receptor (PBR) (AID 2283335)
rat Peripheral-type Benzodiazepine Receptor (PBR), Tspo (gene 24230), sequence (P16257 whole entry, looked up): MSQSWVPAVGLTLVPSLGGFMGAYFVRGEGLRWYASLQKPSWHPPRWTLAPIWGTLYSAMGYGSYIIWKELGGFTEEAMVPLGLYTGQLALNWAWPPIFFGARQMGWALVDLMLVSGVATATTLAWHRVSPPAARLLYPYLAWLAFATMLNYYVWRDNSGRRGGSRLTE
Outline: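 Competitive displacement of specific radioligand from rat kidney membrane PBR, read by filtration and scintillation after 1 h. Compounds first tested at 25 uM in duplicate, then in concentration series; signal loss relative to DMSO.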

[10] = target: rat Glutamate, NMDA Agonist Site (GluNMDA), Grin1 (gene 24408) (UniProt P35439); test: NVS_LGIC_rGluNMDA_Agonist: NovaScreen (NVS) Ligand-Gated Ion Channel Assay for rat Glutamate, NMDA Agonist Site (GluNMDA) (AID 2283327)
Outline: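 Radioligand displacement at the agonist site on rat forebrain membrane preparations, read by filter scintillation after 1 h. Chemicals were first run at 25 uM in duplicate; those passing threshold were titrated to a 50 uM maximum.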

[11] = target: Glutamate receptor ionotropic, kainate 1 (Rattus norvegicus) (UniProt P22756); test: NVS_IC_rKAR: NovaScreen (NVS) Ion Channel Assay for rat Kainic Acid Receptors (KAR) (AID 2283334; active = hit-call score of the fitted dose curve at least 0.9, where 1 is the maximum; inactive = score below 0.9)
Glutamate receptor ionotropic, kainate 1 (Rattus norvegicus), sequence (P22756 whole entry, looked up): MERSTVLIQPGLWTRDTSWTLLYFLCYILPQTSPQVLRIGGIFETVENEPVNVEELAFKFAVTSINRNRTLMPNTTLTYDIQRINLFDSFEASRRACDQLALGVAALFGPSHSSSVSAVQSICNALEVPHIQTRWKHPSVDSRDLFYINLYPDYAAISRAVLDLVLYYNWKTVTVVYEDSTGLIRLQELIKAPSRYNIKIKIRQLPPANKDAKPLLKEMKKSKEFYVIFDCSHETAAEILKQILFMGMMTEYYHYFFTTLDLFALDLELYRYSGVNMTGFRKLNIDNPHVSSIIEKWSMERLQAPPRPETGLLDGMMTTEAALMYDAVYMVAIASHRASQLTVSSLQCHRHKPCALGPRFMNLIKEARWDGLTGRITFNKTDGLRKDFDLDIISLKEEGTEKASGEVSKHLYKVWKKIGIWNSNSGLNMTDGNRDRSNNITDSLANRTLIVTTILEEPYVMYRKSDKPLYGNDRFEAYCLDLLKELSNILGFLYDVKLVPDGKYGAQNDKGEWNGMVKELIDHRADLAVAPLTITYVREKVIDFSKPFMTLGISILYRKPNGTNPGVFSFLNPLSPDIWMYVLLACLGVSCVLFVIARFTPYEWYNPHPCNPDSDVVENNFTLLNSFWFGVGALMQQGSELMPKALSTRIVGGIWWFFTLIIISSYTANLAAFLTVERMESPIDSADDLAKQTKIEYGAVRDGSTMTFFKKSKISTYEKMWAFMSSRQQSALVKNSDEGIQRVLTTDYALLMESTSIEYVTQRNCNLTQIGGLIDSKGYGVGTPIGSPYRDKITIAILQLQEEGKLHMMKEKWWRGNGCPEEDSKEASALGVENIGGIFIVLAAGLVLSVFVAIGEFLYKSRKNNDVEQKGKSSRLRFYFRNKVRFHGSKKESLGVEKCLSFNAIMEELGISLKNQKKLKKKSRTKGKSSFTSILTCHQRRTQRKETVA
Outline: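 Rat forebrain membrane preparation incubated 1 h with radioligand and test chemical; bound signal read by filtration and scintillation. Single-concentration screen at 25 uM, then concentration series to 50 uM maximum.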

[12] = target: rat Glutamate, MK-801 Agonist Site (GluNMDA_MK801), Grin1 (gene 24408) (UniProt P35439); test: NVS_LGIC_rGluNMDA_MK801_Agonist: NovaScreen (NVS) Ligand-Gated Ion Channel Assay for rat Glutamate, MK-801 Agonist Site (GluNMDA_MK801) (AID 2283340)
Outline: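 Rat forebrain membrane preparation; MK-801-site radioligand binding read by filtration and scintillation after 1.5 h. Single-point 25 uM duplicate screen, followed by singleton concentration series to 50 uM max; DMSO baseline.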

[13] = target: rat Glycine Receptor, Strychnine-sensitive (GlyRStrySens), Glra1 (gene 25674) (UniProt P07727); test: NVS_LGIC_rGlyRStrySens: NovaScreen (NVS) Ligand-Gated Ion Channel Assay for rat Glycine Receptor, Strychnine-sensitive (GlyRStrySens) (AID 2283341)
rat Glycine Receptor, Strychnine-sensitive (GlyRStrySens), Glra1 (gene 25674), sequence (P07727 whole entry, looked up): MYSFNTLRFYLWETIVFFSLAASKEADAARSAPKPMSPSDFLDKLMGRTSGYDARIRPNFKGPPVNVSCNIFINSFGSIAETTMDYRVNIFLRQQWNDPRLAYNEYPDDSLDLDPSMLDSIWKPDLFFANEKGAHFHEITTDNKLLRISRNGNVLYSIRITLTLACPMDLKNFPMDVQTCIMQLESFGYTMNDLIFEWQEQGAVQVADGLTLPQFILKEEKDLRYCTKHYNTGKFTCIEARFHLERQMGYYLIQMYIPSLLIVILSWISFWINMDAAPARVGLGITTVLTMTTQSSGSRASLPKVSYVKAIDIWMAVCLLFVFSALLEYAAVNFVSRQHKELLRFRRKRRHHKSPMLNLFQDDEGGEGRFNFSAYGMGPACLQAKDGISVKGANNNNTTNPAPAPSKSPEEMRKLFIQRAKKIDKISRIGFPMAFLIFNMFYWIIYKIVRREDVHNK
Outline: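 Radioligand displacement on rat spinal cord membranes, 1 hr, filter scintillation read-out. Single-concentration duplicate screen at 25 uM; chemicals meeting threshold (e.g., 30% inhibition) rerun in concentration-response up to 50 uM. Loss of binding fitted versus DMSO.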

[14] = test system: NCBI gene 24521; test: NVS_IC_rKATPCh: NovaScreen (NVS) Ion Channel Assay for rat Potassium Channel, ATP-Sensitive (KATPCh) (AID 2283319)
Outline: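 Primary duplicate screen at 25 uM, then singleton concentration series to 50 uM maximum, in a rat cortex membrane radioligand displacement assay. Binding measured by filtration and scintillation 2 h post-dose; DMSO baseline.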

[15] = target: rat Gamma-Aminobutyric Acid Type A Receptor, Non-Selective (GABAR-NonSelective), Gabra1 (gene 29705) (UniProt P62813); test: NVS_LGIC_rGABAR_NonSelective: NovaScreen (NVS) Ligand-Gated Ion Channel Assay for rat Gamma-Aminobutyric Acid Type A Receptor, Non-Selective (GABAR-NonSelective) (AID 2283326)
Outline: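 Compounds were first screened in duplicate at 25 uM, with actives run as singleton concentration series (max 50 uM). Binding of a radioligand to rat whole-brain GABA-A preparation was measured by filtration and scintillation counting after 1 h, DMSO baseline.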

[16] = target: Small conductance calcium-activated potassium channel protein 1 (Rattus norvegicus) (UniProt P70606); test: NVS_IC_rKCaCh: NovaScreen (NVS) Ion Channel Assay for rat Potassium Channel, Ca2+ Act., VI (KCaCh) (AID 2283336)
Outline: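 Filter-based scintillation counting of radioligand bound to rat forebrain membrane preparations, measured 1 h after compound addition. Primary screen used 25 uM in duplicate, with concentration-response follow-up; signal decrease relative to DMSO marks activity.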

With `COc1cccc([C@H](O)C2CCN(CCc3ccc(F)cc3)CC2)c1OC` the AC50 [1] was 6.91 µM (active), the AC50 [2] was 25 µM (active) and the AC50 [3] was 3.64 µM (active). For the same molecule, the outcome [4] was “inactive” and the AC50 [5] was 1.35 µM (active).
In the case of `Cc1cc(F)ccc1-c1cc(N2CC[C@@H](O)[C@H]2CO)ncc1N(C)C(=O)C(C)(C)c1cc(C(F)(F)F)cc(C(F)(F)F)c1`, the AC50 [3] is reported as 5.99 µM (active), the outcome [6] is reported as “inactive” and the AC50 [7] is reported as 7.95 µM (active). For the same molecule, the outcome [5] was “inactive”.
With `CC/C(=C(/CC)c1ccc(O)cc1)c1ccc(O)cc1` the AC50 [1] was 12 µM (active), the outcome [8] was “inactive” and the AC50 [9] was 20.8 µM (active) and 25 µM (active) and 1.49 µM (active). For the same molecule, the AC50 [5] was 12.4 µM (active).
With `CN(C[C@@H](CC[N+]12CCC(C3CCCCC3)(CC1)CC2)c1ccc(Cl)c(Cl)c1)C(=O)c1cc(C(F)(F)F)cc(C(F)(F)F)c1` the AC50 [1] was 35.5 µM (active), the outcome [8] was “inactive” and the AC50 [10] was 38.2 µM (active). The AC50 [9] was 2.4 µM (active) and the AC50 [5] was 1.48 µM (active).
In the case of `O=c1[nH]sc2ccccc12`, the AC50 [1] is reported as 19.6 µM (active), the outcome [8] is reported as “inactive” and the outcome [11] is reported as “inactive”.
In the case of `CC(O)CC(C)(C)O` (stereo unspecified), the outcome [3] is reported as “inactive” and the outcome [6] is reported as “inactive”.
For `COc1cc(C(=O)NC2CCN(C)CC2)ccc1Nc1ncc2c(n1)N(C1CCCC1)CC(F)(F)C(=O)N2C`, the AC50 [3] was 2.03 µM (active), the AC50 [10] was 11.5 µM (active) and the outcome [6] was “inactive”. The AC50 [7] was 5.1 µM (active), the AC50 [5] was 10.8 µM (active) and the AC50 [12] was 15.9 µM (active).
In the case of `Clc1ccccc1C(c1ccccc1)(c1ccccc1)n1ccnc1`, the outcome [1] is reported as “inactive”.
For `CN(C)c1ccc(C(=C2C=CC(=[N+](C)C)C=C2)c2ccc(N(C)C)cc2)cc1`, the AC50 [1] was 2.21 µM (active), the AC50 [2] was 4.99 µM (active) and the AC50 [3] was 0.263 µM (active). The outcome [8] was “inactive”, the AC50 [4] was 16.7 µM (active) and the AC50 [7] was 5.33 µM (active). For the same molecule, the AC50 [9] was 5.36 µM (active) and the AC50 [5] was 5.44 µM (active).
For `O=C(O)Cc1cc(I)c(Oc2ccc(O)c(I)c2)c(I)c1`, the outcome [1] was “inactive” and the outcome [13] was “inactive”.
For `NCc1cccc(C2CCN(C(=O)c3ccc(C#Cc4ccccc4F)o3)CC2)c1`, the AC50 [1] was 12.1 µM (active), the AC50 [2] was 21.1 µM (active) and the AC50 [3] was 2.68 µM (active). For the same molecule, the AC50 [7] was 6.03 µM (active), the outcome [9] was “inactive” and the AC50 [5] was 2.9 µM (active). For the same molecule, the AC50 [12] was 39.9 µM (active) and the outcome [13] was “inactive”.
With `Cc1occc1C(=O)Nc1ccc(C(=O)N2CCC(F)(F)/C(=C\C(=O)N3CCC(N4CCCCC4)CC3)c3ccccc32)cc1` the AC50 [1] was 5.85 µM (active), the AC50 [3] was 4.89 µM (active) and the outcome [6] was “inactive”. The AC50 [5] was 5.12 µM (active).
In the case of `c1ccc(C[n+]2cccc3ccccc32)cc1`, the AC50 [1] is reported as 14.5 µM (active), the AC50 [3] is reported as 10.7 µM (active) and the outcome [12] is reported as “inactive”.
With `CN(C)C(=O)C1(N2CCCCC2)CCN(CC[C@@]2(c3ccc(Cl)c(Cl)c3)CN(C(=O)c3ccccc3)CCO2)CC1` the AC50 [1] was 1.73 µM (active), the outcome [14] was “inactive” and the AC50 [2] was 0.655 µM (active). The AC50 [3] was 0.822 µM (active), the AC50 [8] was 4.68 µM (active) and the AC50 [15] was 2 µM (active). The AC50 [10] was 29.3 µM (active), the AC50 [7] was 8.74 µM (active) and the outcome [16] was “inactive”. For the same molecule, the AC50 [5] was 0.27 µM (active) and the outcome [12] was “inactive”.
